# The sample as a whole holds a higher share of hits than the screen did.
# GIRK2 act – Activators of human GIRK2-containing channels | P48051 | HEK293 GIRK2/NPY4 cells, thallium flux fluorescence | 34,000 tested, under 10 active | activation (% efficacy), % for hits at 37.5 µM;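 active = primary screen hit, no activity in plain HEK293 cells, and in GIRK2-only cells above 5% efficacy rising with concentration; inactive = the rest, including fluorescent compounds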;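 also: efficacy is normalized control-subtracted fluorescence 15 s after thallium addition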
# Target sequence (P48051 whole entry, looked up): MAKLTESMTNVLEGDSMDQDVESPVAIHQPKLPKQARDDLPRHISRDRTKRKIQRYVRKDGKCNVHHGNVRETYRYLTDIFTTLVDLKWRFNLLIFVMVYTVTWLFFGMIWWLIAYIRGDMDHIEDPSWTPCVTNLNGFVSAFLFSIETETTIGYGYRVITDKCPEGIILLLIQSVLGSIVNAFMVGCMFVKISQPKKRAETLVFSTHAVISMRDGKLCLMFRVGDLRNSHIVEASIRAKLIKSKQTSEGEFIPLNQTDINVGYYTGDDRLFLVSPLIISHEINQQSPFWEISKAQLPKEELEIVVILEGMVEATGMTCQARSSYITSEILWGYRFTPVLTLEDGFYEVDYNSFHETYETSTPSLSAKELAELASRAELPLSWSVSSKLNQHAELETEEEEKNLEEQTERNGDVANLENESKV
# GluA2 TARP mod – modulators of AMPA receptor GluA2-stargazin complexes | O88602+P19491 | HEK293 GluA2+stargazin, membrane potential dye (FDSS), glutamate EC50; hits were called plate by plate, in both directions | calls only at 30 µM | actives 3.5% (n = 40,000) | AID 1259245;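 active = any of four per-well response measures lying three or more SD from its plate-wide compound average, in either direction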
# Active calls of the source: *; i = inactive; . = no result given; + = active, no number.
SMILES,GIRK2 act,GluA2 TARP mod
COc1ccc(S(=O)(=O)CC(=O)Nc2nc(-c3cc(Cl)sc3Cl)cs2)cc1,i,+
COc1cc(/C=C2\Oc3cc(OC(C)=O)ccc3C2=O)cc(OC)c1OC,.,i
COC(=O)CSc1ccnc2c1c(=O)n(C)c(=O)n2C,i,+
COc1cc(-c2nnc(NC(=O)c3cc(C)n(C)n3)o2)cc(OC)c1OC,i,+
Cc1c(O)ccc2c(=O)c(-c3ccc(F)cc3)c(C(F)(F)F)oc12,.,i
Fc1ccccc1Nc1nc(N2CCOCC2)c2ccccc2n1,.,+
Cc1ccc(NC(=O)N2CCN(c3ccc(Nc4ccncc4)nn3)CC2)cc1,.,i
COc1ccc(NC(=O)Cn2cc(OC)c(=O)cc2CSc2nnnn2C)cc1OC,i,+
COc1cccc2sc(NC(=O)c3ccc(S(=O)(=O)N(C)C4CCCC4)cc3)nc12,i,+
O=S(=O)(NCCC(O)c1cccs1)c1ccc(OC(F)(F)F)cc1 (configuration not stated),i,+
COC(=O)c1ccc(NC(=O)C(=O)NCC2CCN(C(=O)Oc3ccccc3)CC2)cc1,i,i
C=C(C)Cn1c(N/N=C/c2cccc(OC)c2O)nc2c1c(=O)n(C)c(=O)n2C,.,i
O=C(NCC1CCN(c2ncccn2)CC1)c1c(F)cccc1F,i,i
O=C(NCC1CCN(C(=O)c2cc3ccccc3o2)CC1)c1cc(-c2ccccc2)on1,i,+
CS(=O)(=O)c1ccc(Nc2nc(CC(=O)Nc3ccc(Cl)cc3)cs2)cc1,i,i
Cc1ccc(CNC(=O)CC2Nc3cc(C)c(C)cc3NC2=O)cc1 (configuration not stated),.,+
CC(C)(C)c1cc(NC(=O)C2COCC(=O)N2Cc2ccccc2)on1 (configuration not stated),i,+
CC(C)(C)NC(=O)N1CCN(c2cc(N3CCOCC3)ncn2)CC1,i,+
O=C(NCCCCN1CCOC(c2ccccc2)C1)c1cccc(F)c1 (configuration not stated),i,.
CC(C)(C)n1nc2c(c1NC(=O)C(=O)NCc1ccccn1)CSC2,i,i
COc1ccccc1-c1nc(COC(=O)c2nnn(-c3ccc(C)cc3)c2C)c(C)o1,.,i
COc1ccc(S(=O)(=O)N2CCCCC2CC(=O)NCc2ccccc2OC)cc1 (configuration not stated),.,i
COc1ccc(Nc2cc(C)nc(NCCNC(=O)c3cnccn3)n2)cc1,i,+
Cc1cc(NC(=O)c2ccco2)n(-c2nc(-c3cccs3)cs2)n1,i,i
Cc1[nH]c(=O)[nH]c(=O)c1CC(=O)NCc1nc(-c2ccccc2)no1,i,i
SMILES,GIRK2 act,GluA2 TARP mod
COc1ccc(OC)c(NC(=O)C(=O)NCC2CCN(C3CCCC3)CC2)c1,i,i
COc1cccc(C(=O)NCCS(=O)(=O)N2CCOCC2)c1,.,i
COCCn1c(=O)c2c(nc3n2CCCN3c2ccc(Oc3ccccc3)cc2)n(C)c1=O,.,i
CN(C)C(CNC(=O)C(=O)NC1CC1)c1ccc(F)cc1 (configuration not stated),i,i
Cc1ccc2oc(=O)c(S(=O)(=O)c3ccc(F)c(Cl)c3)cc2c1,i,i
CCc1nc2sc(C(c3ccccc3F)N3CCCCC3)c(O)n2n1 (configuration not stated),i,i
CCS(=O)(=O)N1CCN(c2ccc(Nc3cccc(C)n3)nn2)CC1,i,+
CCOC(=O)C(CC)n1nc2ccc(S(=O)(=O)N3CCC(C)CC3)cn2c1=O (configuration not stated),i,i
N#C/C(=C\c1ccc(Cl)cc1)c1nc2ccccc2s1,.,i
Cc1ccc(C)c(S(=O)(=O)N2CCCN(CCn3cccn3)CC2)c1,i,i
COc1ccc(-c2nnc3ccc(OCCNC(=O)Nc4cccs4)nn23)cc1OC,i,+
CCOC(=O)N1CCC(NC(=O)Cc2csc(NC(=O)OC)n2)CC1,i,.
O=C(NCCCn1cccc1)c1ccccc1C(F)(F)F,i,i
O=S(=O)(NCC(O)(c1ccccc1)C(F)(F)F)c1ccccc1Cl (configuration not stated),i,i
CC1=NN(c2ccccc2)C(=O)C1C(=O)c1cccc(F)c1 (configuration not stated),i,+
COC(=O)NCCC(O)c1cccs1 (configuration not stated),i,i
CCOc1ccc(NC(=O)Cn2c(=O)n(CCCCC(=O)NCC(C)C)c(=O)c3ccccc32)cc1,.,i
O=C(NCC1(O)CCc2ccccc21)Nc1ccc(Cl)c(Cl)c1 (configuration not stated),i,+
COc1cccc(NC(=O)Nc2ccc(Nc3ccc(-n4nc(C)cc4C)nn3)cc2)c1,i,i
COC(=O)c1ccc(NC(=O)Cn2cc(-c3ccc(C)cc3)c(N(C)C)n2)cc1,i,i
CSc1nc2ccc3nc(NC(=O)C4CCN(S(C)(=O)=O)CC4)sc3c2s1,i,.
CCOC(=O)c1ccc(N2C(=S)N(c3ccccc3)C3CS(=O)(=O)CC32)cc1 (configuration not stated),i,i
CSc1nn(CC(=O)Nc2ccc3c(c2)OCO3)c(N)c1S(C)(=O)=O,i,i
O=C(c1ccc([N+](=O)[O-])s1)N(CCN1CCOCC1)c1nc2c(F)cccc2s1,i,i
Cc1cn2c3c(=O)n(Cc4ccccc4F)c(=O)n(C)c3nc2n1CCCN(C)C,i,+
SMILES,GIRK2 act,GluA2 TARP mod
Cc1nc2ccc(NC(=O)c3ccc(S(=O)(=O)C(C)C)cc3)cc2s1,.,+
COc1ccccc1-c1cnn2c(Nc3ccccc3)cc(C)nc12,i,i
CCOC(=O)c1sc(NC(=O)c2ccncc2)c(C(=O)OCC)c1C,.,+
CCOc1nn(CC)cc1-c1nnc(SCC(=O)N2CCOCC2)n1C,i,i
O=c1ccc(-c2ccccc2)nn1CCCNS(=O)(=O)CCc1ccccc1,i,i
Cc1nc2ccccn2c1C(=O)NCC(c1ccco1)N1CCOCC1 (configuration not stated),i,i
Cc1ccc(S(=O)(=O)N2CCN(c3ccc4nnc(C)n4n3)CC2)cc1C,i,+
COc1ccc2nc(-c3ccc(NC(=O)c4c(F)cccc4F)cc3)cn2n1,i,.
Cc1ccc(S(=O)(=O)Nc2nc(CCC(=O)Nc3cccc(Cl)c3)cs2)cc1,i,+
O=C(NCC(c1cccc2ccccc12)N1CCCC1)Nc1ccccc1 (configuration not stated),.,i
CCOc1cc(C(=O)Nc2nnc(-c3cc(C)n(C)n3)o2)cc(OCC)c1OCC,i,+

# Assay outcomes from PubChem.
